HPGD block: blocks human HPGD enzyme activity; P15428; purified HPGD, NADH fluorescence kinetic, PGE2 substrate; Potency, µM, actives largely listed as inhibitors; 150,000 compounds, 4.3% hits; AID 894
Target sequence (P15428 whole entry, looked up): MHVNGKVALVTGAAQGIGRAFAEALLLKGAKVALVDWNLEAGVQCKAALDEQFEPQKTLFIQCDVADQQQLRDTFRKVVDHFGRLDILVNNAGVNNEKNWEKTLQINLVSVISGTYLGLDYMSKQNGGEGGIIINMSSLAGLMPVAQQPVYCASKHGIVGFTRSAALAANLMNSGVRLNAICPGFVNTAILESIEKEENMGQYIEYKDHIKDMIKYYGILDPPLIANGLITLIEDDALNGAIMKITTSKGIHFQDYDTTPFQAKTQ
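NADH formation kinetics: reaction with 30 uM PGE2 and 1 mM NAD+ (final), 20 nM enzyme, Tris-HCl pH 8 with Tween 20, after 15 min compound preincubation at room temperature. Fluorescence change, last versus first of five reads.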
ALDH1A1 block: inhibitors of human aldehyde dehydrogenase 1A1; Purified ALDH1A1, NADH fluorescence, propionaldehyde substrate; Potency, µM (highest dose often 75.3 µM), usual class: inhibitors; 220,000 compounds, 7.3% hits; AID 1030
PNC inhibitor: blocks assembly of the perinucleolar compartment; PC3M PTB-GFP, PNC prevalence imaging, 16 h; hits give low values; activity change (PNC), negative = inhibition, % at 10 µM; 140,000 compounds, 3.1% hits;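 active means readout at or below -70, meaning at least 70% loss of cells showing the perinucleolar compartment, a nuclear body marking cancer cells; inconclusive means readout between -30 and a set limit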
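Read-out is percentage of cells bearing a perinucleolar compartment, from automated 20x imaging of fixed, Hoechst-stained PC3M PTB-GFP cells. Cells were seeded 4 h, then exposed 16 h to compound (23 nl of library stock) in duplicate plates.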
A number is an active result; . = inactive; ? = inconclusive; / = not tested or not shown; [ ] = dose if it differs, or a comment. Shown are actives, neighbours in structure and some others; about 11% of the full set was active somewhere. Unless noted, the call rests on the fitted dose curve; in most records, active means well fitted inhibition curve with a large enough effect (not every such curve was filed as active); inconclusive means small, poorly fitted or top-dose-only effect, or another doubt; inactive means no such curve, though single readings can be large or run the other way.

SMILES	HPGD block	ALDH1A1 block	PNC inhibitor
Cc1cccc(NS(=O)(=O)c2cc(C(=O)OCC(=O)Nc3cc(C)on3)ccc2C)c1	.	.	?
COC(=O)C/C=C/C(C)C(OCc1cccc(Br)c1)C(C)C(OC)C1CCCCC1 (stereo not given)	/	.[13.5 µM]	/
O=c1/c(=C\c2ccc(O)cc2)sc2n1C(c1ccccc1)C(c1ccccc1)=NN=2 (stereo not given)	16µM	8.9µM	.
CCOC(=O)C1CCN(CC(=O)Nc2cc(C)nn2-c2nc3ccccc3s2)CC1	.	.	.
O=C(c1sc2cccc(F)c2c1Cl)N1CCN(c2ncccn2)CC1	.	28µM	.
Cc1oc(-c2ccccc2)cc1C(=O)Nc1ccc2ccccc2c1	?	32µM	.
COc1ccc(/C=N/NC(=O)CSc2ccccc2)cc1OC	.	?	.
CC(=O)Nc1nnc(CCS(=O)(=O)c2ccc(C)c(C)c2)s1	/	.	/
COc1cc(OC)c2nc(C)c3c(c2c1)N(c1ccc(O)cc1)CC3	.	.	.
O=C(Cc1ccccc1)Nc1ccc(NC(=O)c2cccs2)c(Cl)c1	.	.	?
Clc1cccc(Nc2nc(-c3ccncc3)cs2)c1	/	.	/
CCc1cc(C(=O)NNC(=S)Nc2ccccc2C)cs1	.	25µM	?
CCCCCCn1c(SCCC)nc2c1c(=O)[nH]c(=O)n2C	/	?	-86
Cc1c(C(=O)NNC(=S)Nc2cccc(Cl)c2)nnn1-c1ccccc1	.	11µM	.
O=C(c1cnccn1)N1CCC2(CC1)CCN(c1ccncc1)CC2	.	.	/
CCCCCCCCCCCC(=O)NC1CCS(=O)(=O)C1 (stereo not given)	/	.	/
COc1ccc2c(c1)CCc1c(-c3noc4c3CCc3cc(OC)ccc3-4)noc1-2	.	.[13.5 µM]	/
N#CC1=C(N)C2=C(N3CCCCC3)CCCC2C1(C#N)C#N (stereo not given)	.	?	.
COc1ccc(CNC(=O)CSc2nnc3c(Cl)cc(C(F)(F)F)cn23)cc1OC	.	.	.
O=C(c1cnn(C(=O)c2cccc(S(=O)(=O)N3CCOCC3)c2)c1)c1ccccc1O	/	3.5µM	/
CCN(CCn1cccn1)Cc1ccccc1OCC(O)CN1CCc2ccccc2C1 (stereo not given)	/	.	/
COC(=O)c1ccc(COC(=O)C(CCS(C)(=O)=O)N2C(=O)c3ccccc3C2=O)cc1 (stereo not given)	.	.	-104
Cn1cccc1C(=O)N1CCC[C@@]2(CCN(Cc3cc(C(F)(F)F)cc(C(F)(F)F)c3)C2)C1	.	.	/
CN(C)CCNC(=O)c1ccc(Sc2ccc(Br)cc2)c([N+](=O)[O-])c1	/	.	/
C=CCn1c(SCC(=O)NC2CCCCC2)nnc1-c1sc(N)nc1C	.	.	?
SMILES	HPGD block	ALDH1A1 block	PNC inhibitor
CCOc1ncccc1C(=O)N1CCCSC1=Nc1ccc(C(C)=O)cc1	/	.	/
C/C(=N\Nc1nc2ccccc2s1)c1cccs1	14µM	.	.
CCOCCCn1c(C)nc2c(c1=O)c1nc3ccccc3nc1n2-c1ccc(C)cc1	.	.	.
COc1ccccc1NC(=O)c1oc2ccc(C)cc2c1C	?	.	-80
N#CCC(=O)Nc1ccc(C(=O)OCC(=O)Nc2cccc(C(F)(F)F)c2)cc1	/	.	/
CCOc1cc2c(cc1OCC)C(c1ccccc1)N(c1ccccc1)C(=O)C2 (stereo not given)	.	.	-93
CC(=O)Nc1ccc(N=Nc2ccccc2)cc1	.	.	.
O=C(CSc1ccc(Cl)cc1)NC1CCCC1	10µM	.	.
CSC1=NSC2=NC(=O)/C(=C/c3coc4ccc(O)cc4c3=O)C(=N)N12	22µM	?	?
CCC(=O)c1ccc(N2CCCCCC2)c(F)c1	16µM	?	.
COc1ccccc1-n1c(-c2ccccc2)c[n+]2c1CCc1ccccc1-2	/	.	/
Cc1cc[n+]2cc(-c3cccc([N+](=O)[O-])c3)c(-c3cccc([N+](=O)[O-])c3)cc2c1	.	?	.
COc1cccc(CNC(=O)Cn2cccc2)c1	14µM	.	.
C/C(=N\Nc1ccc(F)cc1F)c1ccc(N2CCOCC2)cc1	/	16µM	/
CCC(Sc1nnc2c3ccccc3n(CC)c2n1)C(=O)Nc1sc2c(c1C#N)CCCC2 (stereo not given)	.	17.8µM	.
Cc1ccc(OCC(=O)N/N=C/c2c[nH]c3ccccc23)c([N+](=O)[O-])c1	.	.	.
COc1cccc(C(=O)N2CCN(C(=O)c3cccc(F)c3)CC2)c1	.	?	.
O=[N+]([O-])c1ccc(O)c2cccnc12	/	.	/
Cc1ccc(NC(=O)CSc2nnc(/N=C/N(C)C)s2)cc1	/	.	/
Cc1nnc(SCC(=O)NC(C)(C)C)n1C1CCCCC1	.	.	.
CC(C)Cn1nnnc1S(=O)(=O)Cc1ccccc1	.	.	/
C=CCNC(=O)c1ccc(C(=O)c2ccccc2)cc1	13µM	?	?
O=C(c1ccc(Cl)cc1)c1cnc(Nc2ccccc2Cl)s1	.	.	.
NC(=O)C1(N2CCCCC2)CCN(C(=O)CCCn2c(=O)[nH]c3ccsc3c2=O)CC1	.	.	.
O=S(=O)(c1ccccc1)N1CCC2(CCN(c3ncccn3)CC2)CC1	.	.	/
SMILES	HPGD block	ALDH1A1 block	PNC inhibitor
COC(=O)Nc1ccc(Cc2ccncc2)cc1	/	.	/
CCOC(=O)C1CCN(C(=O)c2cc3cc4cc(OC)ccc4nc3o2)CC1	?	?	.
CCOC(=O)Cc1nnc(NC(=O)CSc2ncc(-c3ccccc3)nn2)s1	/	.	/
CCOC(=O)C1CCN(C(=O)c2cc3ccccc3oc2=O)CC1	/	.	/
O=C(NNC(=O)C1CCCN(c2ncccn2)C1)c1ccncc1 (stereo not given)	/	.	/
Cc1ccccc1C(=O)N1CCC(C(=O)Nc2ccc3c(c2)OCO3)CC1	.	.	.
c1ccc(COc2ccc(OCCCn3cncn3)cc2)cc1	.	.	.
CCCCOC(=O)NS(=O)(=O)c1sc(CC(C)C)cc1-c1ccc(Cn2c(CC)nc3c(C)cc(C)nc32)cc1	.	.	/
N#Cc1ccc(/C=N/N=C(N)N)cc1	.	.	.
CCN(c1nc(N)c(C(=O)N=C(N)N)nc1Cl)C(C)C	.	.	/
N#Cc1ccc(CS(=O)(=O)c2ccccc2)cc1	.	.	/
CCCCNCC1C(Oc2ccc(Cl)cc2)C(=O)N1c1ccccc1C (stereo not given)	/	.	/
CC12C=C(/C=C/c3ccc(Br)cc3)C(C)(C1)C(c1ccc(Br)cc1)CC2=O (stereo not given)	/	.[13.5 µM]	/
CC(C)OCC(O)CSc1ccccn1 (stereo not given)	18µM	.	.
CCOC(=O)CNC(=O)N1CCCC(CNS(=O)(=O)c2cccs2)C1 (stereo not given)	/	.	/
O=C(Nc1cccc(NC(=O)c2cccs2)c1)c1cccnc1	/	.	/
O=C(CSc1nnc(-c2ccccn2)n1Cc1ccco1)c1ccccc1	.	.	?
COc1ccc2nc(C)cc(SCC(=O)N/N=C/c3ccc(O)cc3O)c2c1	.	25.1µM	.
COc1cc(OC)c(OC)cc1CNCCSc1nnnn1C	/	.	/
CC(=O)Nc1ccc(S(=O)(=O)Nc2nc3ccccc3nc2N2CCc3ccccc3C2)cc1	.	11µM	.
Cc1ccc(C(c2nnnn2CC2CCCO2)N2CCN(C(=O)c3ccco3)CC2)cc1 (stereo not given)	.	16µM	.
N#CC1=C2SCC(O)(c3ccccc3)N2C(=O)CC1c1cccs1 (stereo not given)	/	0.035µM	-89

Screening data as filed in PubChem.
